For 24 compounds, GFP response vs DMSO results are on record in PubChem BioAssay AID2016 (NMMLSC, 2009).

Screen size: about 330,000 compounds; about 1,700 (0.52%) were called active. What follows is part of a selection rich in actives, with near analogues and random picks from the rest. A number with no mark means an inactive call.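 Rule for the calls: active = GFP response versus DMSO above a set limit, roughly screen mean plus 3 SD (cut at about 180% in these data); inconclusive = fewer than 70 cells counted for a yeast strain; inactive = the rest.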

The nature of the experiment: modulators of MEP2-GFP levels in yeast, primary screen, S. cerevisiae, multiplex flow cytometry, MLPCN library (AID 2016).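 Note: median GFP fluorescence of the barcode-gated MEP2-GFP cells per well.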 The following applies: S. cerevisiae MEP2-GFP strain, 3 h, at 10 µM, active compounds read high, 100% = DMSO control level.
Take `CC(C)Cn1cnc2c1c(=O)n(CC(=O)NN)c(=O)n2Cc1ccccc1`: the GFP response vs DMSO was 97.4%.

Take `COCCn1c(C)cc(C(=O)CSc2nnc(C3CC3)n2C2CC2)c1C`: the GFP response vs DMSO is 101%.

As for `CC(=O)N(C)c1ccc(NC(=O)C(F)(F)F)cc1`, the GFP response vs DMSO is 100%.

For the compound `Cc1ccc2cc3cc(C(=O)N4CCCCCC4)oc3nc2c1`, the GFP response vs DMSO is 97.2%.

For `CCC(C)(C)NC(=O)C(c1ccc(O)cc1)N(C(=O)Cn1nnc2ccccc21)c1ccc(NC(C)=O)cc1` (centres undefined), the GFP response vs DMSO was 93.5%.

With `O=C(C1Cc2ccccc2CN1C(=O)c1ccco1)N1CCN(c2ccccc2)CC1` (centres undefined), the GFP response vs DMSO was 93.4%.

On to `CCOc1ccc2nc(N(CCN(C)C)C(=O)c3ccc4ccccc4c3)sc2c1`, for which the GFP response vs DMSO is 233% [may fluoresce violet] (active).

For the compound `Brc1ccccc1C1Nc2cccc3cccc(c23)N1`, the GFP response vs DMSO was 104%.

Turning to `O=C(COc1cc2oc(=O)c3c(c2cc1Cl)CCC3)NCCCN1CCOCC1`, the GFP response vs DMSO was 113%.

As to `O=C(CN1CCN(C/C=C/c2ccccc2)CC1)Nc1ccc(F)cc1F`, the GFP response vs DMSO was 100%.

`CSc1ncccc1C(=O)NCc1ccccc1Cl`: the GFP response vs DMSO is 107%.

As for `COc1ccc(CCNC(=S)N2CCN(S(=O)(=O)c3ccc(F)cc3)CC2)cc1`, the GFP response vs DMSO is 103%.

Take `O=C(CS(=O)(=O)c1cn(Cc2cccc(F)c2)c2ccccc12)N1CCCCC1`: the GFP response vs DMSO was 236% [may fluoresce violet] (active).

On to `Cc1ccc(Cl)c(OCC(=O)NN2CCN(C)CC2)c1`, for which the GFP response vs DMSO was 103%.

For `CCCCCCCCCCCCCCCC(=O)OC/C=C(C)/C=C/C=C(C)/C=C/C1=C(C)CCCC1(C)C`, the GFP response vs DMSO is 107%.

For the compound `CN(CCO)Cc1csc2ccc(Br)cc12`, the GFP response vs DMSO is 112%.

In the case of `Oc1ccc(C2Nc3cccc4cccc(c34)N2)cc1`, the GFP response vs DMSO was 184% (active).

For `O=C(CS(=O)(=O)c1cn(Cc2ccc(Cl)cc2)c2ccccc12)N1CCOCC1`, the GFP response vs DMSO is 91.9%.

Regarding `CCOc1ccc(C(C(=O)NC2CCCC2)N(C(=O)c2snc(C(N)=O)c2N)C2CCCC2)cc1` (centres undefined), the GFP response vs DMSO was 113%.

Consider `COc1ccc(-n2nnnc2SCc2nc(N)nc(N3CCOCC3)n2)cc1`, for which the GFP response vs DMSO was 283% [may fluoresce violet] (active).

For `COc1ccc(S(=O)(=O)N(C)CC(=O)NCCCN2CCOCC2)cc1Cl`, the GFP response vs DMSO is 95.1%.

With `CC(=O)Nc1ccc(NC(=O)CS(=O)(=O)c2cn(CC(=O)N3CCCCC3)c3ccccc23)cc1`, the GFP response vs DMSO was 95.1%.

For the compound `Brc1ccc(C2CC(c3ccccc3)=Nc3ccccc3N2)cc1` (centres undefined), the GFP response vs DMSO is 101%.

In the case of `Cc1c(NC(=O)Nc2cccc([N+](=O)[O-])c2)c(=O)n(-c2ccccc2)n1C`, the GFP response vs DMSO was 103%.
